Measurements taken from ChEMBL document CHEMBL3988442, “University of Dundee, Small-Polar-MMV Screening Library” (2021).
Hit rate of the full screen: of about 48,000 compounds, about 13,000 (27%) showed an effect of 50% or more. This is one part of the list.

What follows are molecules tested on Wolbachia pipientis (assay: Anti-Wolbachia Cell-Based Screen). Settings: 5 µM.
Assay type: functional
Set-up: scale not given: in the data most compounds retested in dose-response had high values

| SMILES | Percent Effect [%] |
| --- | --- |
| COc1c(F)cc(-c2cn(CCn3c(C)cc(C)nc3=O)nn2)cc1Cl | -4.684 |
| CCN(CC)CCNC(=O)c1cnc(C(C)(C)C)s1 | -7.701 |
| Cc1cccc(CN2Cc3[nH]nc(COCCO)c3C2)n1.O=C(O)C(F)(F)F | -6.746 |
| CC(C)(C)c1n[nH]c(C2CN(C(=O)CCC3CC3)CCO2)n1 (configuration not stated) | -7.383 |
| COc1ccc(N(Cc2ccco2)C(=O)C2CCCO2)cc1F (configuration not stated) | 12.44 |
| O=C(CCc1ccccc1)N1CCC(N2CCNC2=O)CC1 | 0.2283 |
| O=C1CC(NCc2cccc(O)c2)CN1CCc1cccc(Cl)c1 (configuration not stated) | 126.2 |
| CC(c1cccc(-c2ncccc2F)c1)N(C)C (configuration not stated) | 118.4 |
| Cc1ccc(C(=O)N2CCN(C(=O)C(C)n3ccnc3)CC2)cc1F (configuration not stated) | -10.24 |
| CCS(=O)(=O)CC(=O)Nc1ccccc1N1CCc2ccccc21 | -1.356 |
| CC(C)NC(=O)N1Cc2nccn2CC(COc2cccnc2)C1.O=C(O)C(F)(F)F (configuration not stated) | 96.94 |
| CC(C)COC(C)C(=O)NCCNC(=O)C(C)C (configuration not stated) | 90.67 |
| O=C(c1cccc(F)c1)N1CCCN(Cc2cscn2)CC1 | 112.5 |
| Cc1ccccc1C(=O)NCc1ccc(N2CCNC(=O)C2)c(F)c1 | -11.32 |
| CCOCC1CN(C(=O)Cc2ccccn2)Cc2c1cnn2CC (configuration not stated) | -48.51 |
| O=C(c1ccccc1F)N1CCOC(c2nc(-c3ncccn3)no2)C1 (configuration not stated) | 128.4 |
| NC(=O)CN1CC[C@@]2(O)CCCC[C@H]2[C@@H]1c1ccc2c(c1)OCO2 | 128.7 |
| CCN1Cc2c(C(=O)NC(C)C)ncn2-c2ccccc2S1(=O)=O | -5.811 |
| Cc1cc(C(=O)N2CCCC(N3CCNC3=O)C2)nn1C(C)(C)C (configuration not stated) | -5.29 |
| CN1[C@H]2CC[C@@H]1CN(C(=O)c1nnc3n1CCCCC3)CC2 | -0.7264 |
| CSC1(CNC(=O)NC(C)c2ccc(F)cc2)CCOCC1 (configuration not stated) | -5.884 |
| COc1cc(C)c(CNC(C)c2csc(C)n2)cc1OC (configuration not stated) | -9.97 |
| CCc1ocnc1C(=O)N1CCC2(CCCN(CC(C)(C)C)C2=O)C1 (configuration not stated) | 100.3 |

| SMILES | Percent Effect [%] |
| --- | --- |
| COc1cc(CN(C)C(=O)NCc2cccnc2OC)ccc1SC | -20.02 |
| CC(c1ccco1)N(C(=O)Cn1nc2n(c1=O)CCCCC2)C1CC1 (configuration not stated) | 105.1 |
| Cc1ncsc1CN(C)C(=O)C(CC(C)C)N1CCCCC1=O (configuration not stated) | 12.62 |
| CNc1cc(C)nc(-c2cc(NC3CCNCC3)nc3[nH]ccc23)n1 | 81.74 |
| Cn1cccc1C(=O)N1CC[C@H]2[C@H](CO[C@H]2CNS(C)(=O)=O)C1 | -6.617 |
| COc1ccnc(N2CCCN(Cc3ncc(C(C)C)o3)CC2)n1 | -1.774 |
| CCn1cc(S(=O)(=O)N2CCCC3(CC=CNC3=O)C2)cn1 (configuration not stated) | 97.1 |
| Cc1nn(C)c(C)c1C1COCCN1C(=O)CC(C)(C)C (configuration not stated) | -9.995 |
| CCc1ncc(-c2cn(CCSc3ncn[nH]3)nn2)cn1 | -12.01 |
| CN1CCN(c2ncnc3c2c(C(=O)NC2CC2)c2ccccn23)CC1 | -8.273 |
| CCCN1CCC(Nc2nc(C)ns2)CC1 | -28.04 |
| Cc1nccc(N[C@H]2CN(CCS(C)(=O)=O)C[C@@H]2C2CC2)n1 | -10.57 |
| O=C(CNC1CCc2ncnn2C1)N(C1=CCCCC1)C1CC1 (configuration not stated) | -15.4 |
| Cc1cc(-c2ccncc2)ccc1OCC(N)=O | -1.496 |
| CCN1CC2(CCN(C(=O)C(C)Oc3cccc(Cl)c3)CC2)OC1=O (configuration not stated) | -19.97 |
| Cc1c(C(=O)NCC2CCN(Cc3c[nH]cn3)C2)[nH]c2ccccc12 (configuration not stated) | 1.148 |
| c1ccc2c(c1)COC1(CCCC1)N2 | 105.5 |
| CC(=O)N1CCC2(C1)c1ccccc1S(=O)(=O)N2Cc1ccccc1 (configuration not stated) | 103.8 |
| CC(C)c1nnc2n1CCN(CCCS(=O)(=O)c1ccccc1)C2 | -6.679 |
| Cc1nc(C(=O)N(CC(=O)N(C)C)CC(F)(F)F)c2ccccn12 | 1.81 |
| Cc1ccc(CN2CCC3(CC(C(=O)NCC4CC4)=NO3)C2)s1 (configuration not stated) | -2.379 |
| COc1cccc(N2CC3(CCN(Cc4nccn4C)C3)CC2=O)c1.O=C(O)C(F)(F)F (configuration not stated) | 13.06 |
| COCCn1cncc1Cn1cccc(C(F)(F)F)c1=O | -5.803 |

| SMILES | Percent Effect [%] |
| --- | --- |
| O=C(C1CCC1)N1CCCC(c2ccnc(Nc3cnccn3)n2)C1 (configuration not stated) | 48.97 |
| c1ccc(C2CCN(c3cncc(-n4cccn4)n3)CC2)cc1 | -3.284 |
| CCc1nnsc1C(=O)NC(CC(C)C)C(=O)OC (configuration not stated) | -4.538 |
| COCC1CC2(CCN(Cc3nc(C)cs3)CC2)CO1 (configuration not stated) | 102 |
| O=C(O)C(F)(F)F.O=c1ccc2c(n1CC1CC1)CCC(NCc1cccs1)C2 (configuration not stated) | 108.8 |
| CC(C)c1nnc2n1CCN(C(=O)c1ccc(OCC3CC3)nc1)C2 | -21 |
| CC(C)NC(=O)Nc1ccc(CS(C)(=O)=O)cc1 | 125.1 |
| CC(C)(C)C(O)CN1CCN(C(=O)c2cccc3[nH]ncc23)CC1 (configuration not stated) | -4.967 |
| O=C(N1CCCC(n2cncn2)C1)C1(c2cccc(F)c2)CCC1 (configuration not stated) | 131.6 |
| O=C(NCc1ccccn1)[C@@H]1COC[C@H]2CN(c3ncccn3)C[C@H]21.O=C(O)C(F)(F)F.O=C(O)C(F)(F)F | -2.042 |
| COc1nccnc1N1CCC2(CCCN(C(C)C)C2=O)C1 (configuration not stated) | -3.964 |
| Cc1cc(-c2cnc(N3CCCC(C)C3)nc2-c2cccnc2C)on1.Cl (configuration not stated) | -3.482 |
| O=C(COC1CCCC1)N1C[C@@H]2CN(Cc3ccoc3)CCO[C@@H]2C1.O=C(O)C(F)(F)F | -10.48 |
| CCn1nc2c(cc1=O)CN(CC(=O)Nc1nccs1)CC2 | -22.28 |
| CCCS(=O)(=O)N1CCC2(CCC(=O)N(Cc3ccccc3)C2)CC1 | -5.429 |
| O=C(CCn1c(=O)oc2ccccc21)NCC(O)c1ccc(F)c(F)c1 (configuration not stated) | 132.5 |
| COCCC(=O)N1CCn2cc(CN3CCN(C)CC3)nc2C1.O=C(O)C(F)(F)F.O=C(O)C(F)(F)F | -0.4638 |
| O=C(c1cc2ccccc2s1)N1CCC(C(=O)O)(n2cccn2)CC1 | -13.71 |
| CCOCCCC(=O)NCC(c1ccccc1)N1CCc2sccc2C1 (configuration not stated) | 0.7933 |
| Cc1cc(=O)n2ncnc2n1CC(O)c1cc(Cl)ccc1Cl (configuration not stated) | -47.28 |
| CCn1cc(NC(=O)NCCc2ccc3c(c2)OCCO3)cn1 | 126.5 |
